Data: PubChem BioAssay (NCATS)
Results filed as inconclusive are left out. The source made the active and inactive calls. The call rests on the fitted dose curve; in most records, active means well fitted cell-killing curve with a large enough effect; inconclusive means small, poorly fitted or top-dose-only effect, or effect the other way; inactive means no such curve, though single readings can be large or run the other way.
Potency means the concentration at half of the fitted maximal effect.

Test: Viability qHTS for spleen associated tyrosine kinase inhibitor (SYKi) drug resistant MV4-11 cells (AID 1963824); further: nearly all actives have a fitted effect of over 35% in size
Details: SYKi-resistant MV4-11 viability, CellTiter-Glo, 72 h; series mostly up to 45 µM; viability, % of control: at the top concentration
Summary of the method: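 CellTiter-Glo luminescence, read 10 min after reagent addition, reports viability after a 72 hr compound exposure. Cells are an MV4-11 line made resistant to SYK inhibition, seeded at 500 per well onto compound-containing plates.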
In the case of Cc1noc(-c2ccc(-c3ccc(C4(C(=O)O)CC4)cc3)cc2)c1NC(=O)O[C@H](C)c1ccccc1, the Potency is reported as 11.8 µM (active). For COC(=O)[C@@H](NC(=O)[C@H](CC(C)C)NC(=O)N(Cc1ccccc1)C[C@@H](O)[C@H](Cc1ccccc1)NC(=O)OC(C)(C)C)C(C)C, the Potency was 3.35 µM (active). For COc1ccc(C2(O)CCC(N3CC[C@@H](NC(=O)CNC(=O)c4cccc(C(F)(F)F)c4)C3)CC2)cn1 (some centres undefined), the “viability, % of control” value was 56.7% (inactive). For OC[C@H]1O[C@@H](OCCc2ccc(O)cc2)[C@H](O)[C@@H](O)[C@@H]1O, the “viability, % of control” value was 80.6% (inactive).
